Assays:
Experiment in all cases: PBM binding z-score (relative to random genomic background probes); higher = stronger binding; sequences stand for … in GC…GCGATTGACAGCGTAGAATGAAGG
[1] = tested on: FXR:RXRa (NR concentration 270 nM, RXRa partner concentration 90 nM)
Summary of the method: (§1)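 Ligand-free nuclear receptor dimers were bound for 1 h to custom Agilent 4×180K protein-binding microarrays. Detection used antibodies against each partner (one per run). Binding z-scores rest on regression-normalized fluorescence, with random background probes as the reference.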

[2] = tested on: LXRa:RXRa (NR concentration 270 nM, RXRa partner concentration 90 nM)
Summary of the method: as §1

[3] = tested on: LXRa homodimer (NR concentration 270 nM)
Summary of the method: as §1

[4] = tested on: LXRb:RXRa (NR concentration 270 nM, RXRa partner concentration 90 nM)
Summary of the method: as §1

[5] = tested on: LXRb homodimer (NR concentration 270 nM)
Summary of the method: as §1

[6] = tested on: PPARa:RXRa (NR concentration 270 nM, RXRa partner concentration 90 nM)
Summary of the method: as §1

[7] = tested on: PPARg:RXRa (NR concentration 180 nM, RXRa partner concentration 90 nM)
Summary of the method: as §1

[8] = tested on: PPARg:RXRa 270nM:90nM, anti-RXR (NR concentration 270 nM, RXRa partner concentration 90 nM)
Summary of the method: as §1

[9] = tested on: PPARg:RXRa 30nM:10nM, anti-RXR (NR concentration 30 nM, RXRa partner concentration 10 nM)
Summary of the method: as §1

[10] = tested on: PPARg:RXRa 90nM:30nM, anti-RXR (NR concentration 90 nM, RXRa partner concentration 30 nM)
Summary of the method: as §1

[11] = tested on: PPARg:RXRa DBDmut IVT, anti-RXR (DBD mutation: RXRa K156A/R161A, NR concentration 270 nM, RXRa partner concentration 90 nM)
Summary of the method: as §1

[12] = tested on: PPARg:RXRa IVT, anti-PPARg (NR concentration 270 nM, RXRa partner concentration 90 nM)
Summary of the method: as §1

[13] = tested on: PPARg DBDmut:RXRa IVT, anti-PPARg (DBD mutation: PPARg1 K132A/R137A, NR concentration 270 nM, RXRa partner concentration 90 nM)
Summary of the method: as §1

[14] = tested on: PPARg DBDmut IVT, anti-PPARg (DBD mutation: PPARg1 K132A/R137A, NR concentration 270 nM)
Summary of the method: as §1

[15] = tested on: PPARg homodimer (NR concentration 180 nM)
Summary of the method: as §1

[16] = tested on: PXR:RXRa (NR concentration 270 nM, RXRa partner concentration 90 nM)
Summary of the method: as §1

[17] = tested on: PXR homodimer (NR concentration 270 nM)
Summary of the method: as §1

[18] = tested on: RARa:RXR (NR concentration 270 nM, RXRa partner concentration 90 nM)
Summary of the method: as §1

[19] = tested on: RARa homodimer (NR concentration 270 nM)
Summary of the method: as §1

[20] = tested on: RARb:RXRa (NR concentration 270 nM, RXRa partner concentration 90 nM)
Summary of the method: as §1

Row | Sequence | PBM binding z-score [1] | PBM binding z-score [2] | PBM binding z-score [3] | PBM binding z-score [4] | PBM binding z-score [5] | PBM binding z-score [6] | PBM binding z-score [7] | PBM binding z-score [8] | PBM binding z-score [9] | PBM binding z-score [10] | PBM binding z-score [11] | PBM binding z-score [12] | PBM binding z-score [13] | PBM binding z-score [14] | PBM binding z-score [15] | PBM binding z-score [16] | PBM binding z-score [17] | PBM binding z-score [18] | PBM binding z-score [19] | PBM binding z-score [20]
1 | CCAGACCGGTGAAAGGTAACTCAGTCTGGTACGC | -0.0585 | 0.0819 | -0.526 | 0.182 | -0.601 | 2.13 | 2.61 | 4.02 | 1.71 | 3.56 | -0.315 | 1.07 | -1.56 | -0.816 | 0.901 | 0.218 | -0.239 | 0.267 | -0.377 | 0.477
2 | TAGCCTAGGTCAGACCGGGCCAGTATACGCTATA | 2.15 | 1.09 | -0.437 | 0.609 | -0.719 | 1.61 | 0.828 | 0.617 | -0.277 | 0.23 | 0.42 | 1.13 | -0.551 | -1.06 | 0.235 | 0.913 | -0.412 | 1.14 | -1.16 | 3
3 | CCTACTGGGCCAAATGTCATTGATTCCAATGCTC | 0.068 | -0.00295 | -0.00298 | 0.307 | -0.155 | 3.42 | 7 | 7.26 | 6.52 | 7.54 | 4.77 | 4.36 | 0.17 | 0.471 | 0.28 | -0.184 | -0.329 | 0.0171 | -0.233 | 0.654
4 | ACTGGCAGGCCAAGGGTCACTCAAGATTAGTCCG | 2.36 | 2.55 | -0.0676 | 2.36 | -0.732 | 3.88 | 5.21 | 5.21 | 3.1 | 5.1 | -0.446 | 2.2 | -0.302 | -0.62 | 1.74 | 2.97 | -0.0528 | 3.8 | -0.0207 | 3.4
5 | TAGCCTAGGCCATTCAGGGGCCAGTATAGAAAGC | -0.487 | -0.796 | -0.549 | -0.624 | -0.52 | -0.185 | 0.0353 | -0.377 | -0.468 | -0.511 | -0.752 | 0.1 | -0.845 | -0.806 | -0.678 | -0.717 | -0.964 | -0.354 | -0.891 | 0.992
6 | CCAGACAGGTGAACGGTAACTCAGTCTGGTACGC | -0.375 | -0.082 | -0.28 | -0.0922 | -0.29 | 0.511 | 0.882 | 0.577 | -0.465 | 0.132 | 1.49 | 1.08 | -0.573 | -0.154 | 0.0136 | -0.325 | -0.355 | -0.289 | -0.204 | 0.99
7 | CCTAGCTGGTCAGGAGGTCACACACCGGATATGA | 3.53 | 3.73 | 1.44 | 3.21 | 0.171 | 4.14 | 2.84 | 3.59 | 1.08 | 2.74 | 0.695 | 2.85 | 0.353 | 0.266 | 3.15 | 4.2 | 0.691 | 4.65 | 0.568 | 3.67
8 | CCTACTGGGCCAAAAAGGTCATGGATGCCGATAA | 3.67 | 4.35 | 2.1 | 4.13 | -0.189 | 5.2 | 4.16 | 4.82 | 1.68 | 3.88 | 3.31 | 4.16 | 0.474 | -0.298 | 4.05 | 4.81 | 0.732 | 5.53 | 1.87 | 4.27
9 | TCTTGTAGATCAAAAGTTAAGAAAGCCGAAGCCT | 0.493 | 0.329 | -0.368 | 0.277 | -0.137 | 1.31 | 1.83 | 4.32 | 3.84 | 4.55 | 1.79 | 0.791 | 1.09 | 0.787 | -0.327 | 0.243 | -0.268 | 0.155 | -0.386 | -0.12
